{"source": "ChEMBL document CHEMBL1961873", "about": "“Compounds: GSK PKIS; Assays: Nanosyn kinase panel” (2012)", "data": [{"target": "Tyrosine-protein kinase Fer (Homo sapiens) (UniProt P16591)", "sequence (P16591 whole entry, looked up)": "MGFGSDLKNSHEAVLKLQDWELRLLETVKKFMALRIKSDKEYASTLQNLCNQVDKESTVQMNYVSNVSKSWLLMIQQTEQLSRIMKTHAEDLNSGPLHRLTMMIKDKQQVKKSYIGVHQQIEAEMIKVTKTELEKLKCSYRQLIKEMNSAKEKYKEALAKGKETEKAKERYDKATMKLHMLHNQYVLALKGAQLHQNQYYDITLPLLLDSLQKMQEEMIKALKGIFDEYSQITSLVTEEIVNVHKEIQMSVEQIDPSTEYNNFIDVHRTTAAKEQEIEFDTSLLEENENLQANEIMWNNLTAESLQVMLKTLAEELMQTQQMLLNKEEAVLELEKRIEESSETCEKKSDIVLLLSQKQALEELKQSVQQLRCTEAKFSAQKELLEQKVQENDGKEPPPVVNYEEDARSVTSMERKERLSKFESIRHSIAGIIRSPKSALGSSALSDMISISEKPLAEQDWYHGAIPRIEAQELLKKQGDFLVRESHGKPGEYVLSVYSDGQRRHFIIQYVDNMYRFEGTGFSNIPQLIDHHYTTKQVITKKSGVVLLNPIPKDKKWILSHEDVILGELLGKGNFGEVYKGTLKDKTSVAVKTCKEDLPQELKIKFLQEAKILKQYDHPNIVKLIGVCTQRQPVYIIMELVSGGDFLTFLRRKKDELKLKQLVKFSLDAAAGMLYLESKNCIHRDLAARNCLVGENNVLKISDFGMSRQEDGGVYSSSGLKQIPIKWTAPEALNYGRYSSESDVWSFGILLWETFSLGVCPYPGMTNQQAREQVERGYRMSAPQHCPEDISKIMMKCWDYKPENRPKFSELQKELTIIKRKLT", "settings": "at 1 µM", "units": {"inhibition": "%"}, "values": [{"smiles": "Nc1nc(-c2ccccn2)c(-c2ccc3ncccc3n2)s1", "inhibition": 6.59}, {"smiles": "Fc1cccc(COc2ccc(Nc3ncnc4cc(-c5ccc[nH]5)sc34)cc2Cl)c1", "inhibition": 2.81}, {"smiles": "COc1cccc(-n2ncc3c(N/N=C/c4cccc(F)c4)ncnc32)c1", "inhibition": 3.05}, {"smiles": "CCn1c(-c2nonc2N)nc2c(C#CC(C)(C)O)nc(OC[C@@H](N)c3ccccc3)cc21", "inhibition": 4.88}, {"smiles": "COc1ccc(-c2coc3ncnc(N)c23)cc1", "inhibition": 2.33}, {"smiles": "Cc1cccc(-c2n[nH]cc2-c2ccc3ncccc3n2)n1", "inhibition": 0.01}, {"smiles": "Nc1ncnc2occ(-c3ccc(NC(=O)Nc4cc(C(F)(F)F)cc(C(F)(F)F)c4)cc3)c12", "inhibition": 22}, {"smiles": "[O-][S+]1CCN(Cc2ccc(-c3ccc4ncnc(Nc5ccc(OCc6ccccc6)c(F)c5)c4c3)o2)CC1", "inhibition": 6.08}, {"smiles": "Nc1nc(-c2ccc3c(c2)C(=Cc2cc(Br)c(O)c(Br)c2)C(=O)N3)cs1", "inhibition": 3.05}, {"smiles": "CC1=C(C(=O)Nc2ccc3[nH]ncc3c2)C(c2ccc3ccccc3c2)CC(=O)N1", "note": "(stereo unspecified)", "inhibition": 7.14}, {"smiles": "CS(=O)(=O)CCNCc1ccc(-c2ccc3ncnc(Nc4ccc(OCc5ccccc5)c(Cl)c4)c3c2)o1", "inhibition": 10.4}, {"smiles": "c1cnn2ncc(-c3ccnc(Nc4ccc5c(c4)OCCO5)n3)c2c1", "inhibition": 43.7}, {"smiles": "CN1CCC(C(=O)Nc2n[nH]c3nnc(-c4ccccc4)cc23)CC1", "inhibition": 5.92}, {"smiles": "Cn1cc(C=C2C(=O)Nc3cccnc32)c2ccccc21", "inhibition": 20.8}, {"smiles": "Cc1nnc(-c2ccc(C)c(-c3ccc(C(=O)Nc4cccc(C#N)c4)cc3)c2)o1", "inhibition": 1.72}, {"smiles": "CNC(=O)c1cncc(/C=C/c2c(Cl)cccc2Cl)c1", "inhibition": 5.39}]}]}
